Measured values taken from PubChem BioAssay (NCATS).
Where “and” joins values, the source holds several entries; their conditions need not be identical. Equal values may be shown once. Records with an inconclusive call do not appear. Calls of active or inactive are those of the source. Calls follow the shape of the dose curve; as a rule, active = well fitted activation curve with a large enough effect; inconclusive = small, poorly fitted or top-dose-only effect; inactive = no such curve, though single readings can be large or run the other way.

target: Cellular tumor antigen p53 (Homo sapiens) (UniProt P04637); assay: Primary qHTS for small molecule compounds that upregulate eGFP-tagged delta133p53alpha (in N-terminal) cells. (AID 2060322); settings: NCI-H358 eGFP-delta133p53alpha fluorescence, 24 h; activation: stronger effect = higher value; also: nearly all actives have a fitted effect of over 75% in size;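 as to activation: series mostly up to about 56 µM; 0% = DMSO vehicle and 100% = reference activator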
Sequence (P04637 whole entry, looked up): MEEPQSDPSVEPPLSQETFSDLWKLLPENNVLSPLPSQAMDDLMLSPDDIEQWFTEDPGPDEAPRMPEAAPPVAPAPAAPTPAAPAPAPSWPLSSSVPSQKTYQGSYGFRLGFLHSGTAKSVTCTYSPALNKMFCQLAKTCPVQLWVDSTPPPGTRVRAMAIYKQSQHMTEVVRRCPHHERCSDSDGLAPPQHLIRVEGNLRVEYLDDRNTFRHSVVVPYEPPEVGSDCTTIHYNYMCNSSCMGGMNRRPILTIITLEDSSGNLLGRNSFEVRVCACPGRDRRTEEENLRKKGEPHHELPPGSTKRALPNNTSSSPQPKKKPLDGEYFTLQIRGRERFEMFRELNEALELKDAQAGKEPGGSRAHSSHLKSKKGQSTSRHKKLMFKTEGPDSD
How it was run: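 NCI-H358 cells pre-induced 24 h with 10 ng/ml doxycycline to express N-terminal eGFP-delta133p53alpha, then dosed 24 h at 37C without doxycycline; fixed, Hoechst-stained, GFP intensity by laser scanning cytometry, normalized to DMSO (0%) and 57.5 uM 5-azacytidine (100%).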
Potency is read from the fitted curve at half-maximal effect.

c1ccc2c(c1)Nc1ccccc1S2 was tested. Which activation did it give?
Its activation is 13% (inactive) and 14.2% (inactive).

CCC1(c2ccccc2)CCC(=O)NC1=O (centres undefined) was tested. Which activation did it give?
The activation was 4.18% (inactive).

Which activation does the source give for CCOC(=O)C(c1c(O)c2ccccc2oc1=O)c1c(O)c2ccccc2oc1=O here?
The activation was -3.95% (inactive).

How did the activation turn out when O=[N+]([O-])c1ccc([As](=O)(O)O)cc1 was run?
Its activation is -14.2% (inactive).

How did the activation turn out when CCN(CC)CCOC(=O)C(O)(c1ccccc1)c1ccccc1 was run?
Its activation is 20.9% (inactive).

Which activation does the source give for CC(CC(C(N)=O)(c1ccccc1)c1ccccc1)N(C)C (centres undefined) here?
Its activation is -9.6% (inactive).

Which activation does the source give for CCN(CC)Cc1nccn1-c1ccc([N+](=O)[O-])cc1C(=O)c1ccccc1Cl here?
Its activation is -4.18% (inactive).

How did the activation turn out when CCC(=O)OC1CCC2C3CCC4=CC(=O)CC[C@@]4(C)C3CC[C@]12C (some centres undefined) was run?
The activation was 14.6% (inactive).

With CS(=O)(=O)c1ccc(C(=O)C2C(=O)CCCC2=O)c([N+](=O)[O-])c1 as the compound, how does the activation read?
Its activation is -5.86% (inactive).

Which activation does the source give for ClCc1cccc(Cl)c1 here?
The activation was 5.02% (inactive).

How did the activation turn out when CN(C)C(=O)Oc1cc(OC(=O)N(C)C)cc(C(O)CNC(C)(C)C)c1 (centres undefined) was run?
The activation was -17.6% (inactive).

How did the activation turn out when CCOC(=O)C1(c2ccccc2)CCN(CCC(C#N)(c2ccccc2)c2ccccc2)CC1 was run?
Its activation is -1.69% (inactive).

Which activation does the source give for C1=C2CCCN[C@H]2[C@@H]2C[C@H]1[C@@H]1CCCCN1C2 here?
Its activation is 1.08% (inactive).

CNC(C)(C)Cc1ccccc1 was tested. Which activation did it give?
The activation was -3.35% (inactive).

How did the activation turn out when O=C(O)c1ccnc2cc(C(OCCN3CCC(F)(F)CC3)c3ccccc3Cl)[nH]c12 (centres undefined) was run?
The activation was -26.8% (inactive).

With COc1ccc(C(c2ccc(OC)cc2)C(Cl)(Cl)Cl)cc1 as the compound, how does the activation read?
Its activation is -10.7% (inactive).

With CC[C@H]1C=CC=CC[C@@H](C)[C@H](O)[C@@](C)(O)C(=O)[C@@H](C)[C@H](O)[C@@H](C)C(=O)[C@@H](C)[C@H](O)[C@@H](C)C=CC(=O)O[C@@H]2[C@@H](C)[C@H](CC1)O[C@]1(CC[C@H](C)[C@H](C[C@@H](C)O)O1)[C@H]2C as the compound, how does the activation read?
The activation was 11.3% (inactive).

With C[C@H]1C(=O)O[C@@H]2CCN3CC=C(COC(=O)[C@](C)(O)[C@]1(C)O)[C@H]23 as the compound, how does the activation read?
Its activation is -36.8% (inactive).

For Cc1cccc(Cc2cnc[nH]2)c1C, which activation is on record?
Its activation is -0.837% (inactive).

For Clc1ccc(CCC(Cn2ccnc2)Sc2c(Cl)cccc2Cl)cc1 (centres undefined), which activation is on record?
Its activation is 18.6% (inactive) and -21.6% (inactive).

For CC(C)(C)NCC(O)c1cc(Cl)c(N)c(C(F)(F)F)c1 (centres undefined), which activation is on record?
The activation was -6.21% (inactive).

Clc1ccc(C(c2ccc(Cl)cc2)C(Cl)(Cl)Cl)cc1 was tested. Which activation did it give?
The activation was -11.9% (inactive).

For CC(C)NCC(O)c1ccccc1Cl (centres undefined), which activation is on record?
The activation was 21.8% (inactive).

Which activation does the source give for COP(=S)(OC)Oc1ccc(S(=O)(=O)N(C)C)cc1 here?
Its activation is 5.86% (inactive).

O=C(N/N=C/c1ccc([N+](=O)[O-])o1)c1cc([N+](=O)[O-])cc([N+](=O)[O-])c1O was tested. Which activation did it give?
Its activation is -6.21% (inactive).

For C[C@](O)(CS(=O)(=O)c1ccc(F)cc1)C(=O)Nc1ccc(C#N)c(C(F)(F)F)c1, which activation is on record?
The activation was -4.55% (inactive).

How did the activation turn out when O=C(CCCN1CCC(n2c(=O)[nH]c3ccccc32)CC1)c1ccc(F)cc1 was run?
Its activation is -4.18% (inactive).

With CN(C)CCc1c[nH]c2ccc(O)cc12 as the compound, how does the activation read?
Its activation is 5.08% (inactive).

With COP(=S)(OC)Oc1ccc(SC)c(C)c1 as the compound, how does the activation read?
The activation was -15.9% (inactive).

With CC(=O)O[C@@]12CO[C@H]1C[C@H](O)[C@@]1(C)C(=O)[C@H](O)C3=C(C)[C@@H](O)C[C@@](O)([C@@H](OC(=O)c4ccccc4)[C@@H]21)C3(C)C as the compound, how does the Potency read?
Its Potency is 30.6 µM (active).

For C[C@H](N)[C@H](O)c1ccc(O)c(O)c1, which activation is on record?
Its activation is -36.8% (inactive).

CCNc1nc(Cl)nc(NCC)n1 was tested. Which activation did it give?
Its activation is 8.37% (inactive).

With c1ccc(N2CCNCC2)cc1 as the compound, how does the activation read?
The activation was -33.3% (inactive).

For Nc1ccccc1C(=O)OCC(O)CO (centres undefined), which activation is on record?
The activation was -5.02% (inactive).

Which activation does the source give for C=C[C@@H]1CN2CCC1C[C@@H]2[C@@H](O)c1ccnc2ccccc12 (some centres undefined) here?
Its activation is -22.8% (inactive).

With COc1cc(CC#N)cc(OC)c1OC as the compound, how does the activation read?
Its activation is 2.82% (inactive).

How did the activation turn out when CC(Cc1ccccc1)NCCCCl (centres undefined) was run?
The activation was -27.6% (inactive).

How did the activation turn out when C1CCC(NC2CCCCC2)CC1 was run?
Its activation is 7.53% (inactive).

O=C1CCC[C@@H]2[C@H]3CCCN4CCC[C@@H](CN12)[C@@H]34 was tested. Which activation did it give?
The activation was 30.7% (inactive).
